The list is not random: actives were taken first. Their share in the collection is about 21%.
DT40 TDP1 CPT: DT40-hTDP1 cell growth loss with CPT. 420,000 compounds, 12% hits. chicken DT40 Tdp1-/-;hTDP1 cells + 20 nM CPT, ATP luminescence, 48 h. Potency, µM (series often up to 46.2 µM), without a hit: at the top dose activity change, negative = growth inhibition, actives largely listed as inhibitors; note: potency is the fitted concentration of half-maximal effect; nearly all actives have a fitted effect of over 55% in size
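Chicken DT40 Tdp1-/- cells stably complemented with human TDP1 were seeded at 400 cells/well in medium containing 20 nM camptothecin, exposed to pin-transferred compounds, and grown at 37 °C for at least 48 hr. Viability was read as ATP luminescence.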
ELG1 repair inh: ELG1-dependent DNA repair inhibition | HEK293T ELG1-luciferase reporter, luminescence, 16 h; DNA damage induced by 5-fluorouridine | AID 504467 | Potency, µM (highest dose often 46.1 µM), for the others: at the highest dose activity change, negative = inhibition, actives largely listed as inhibitors | 330,000 compounds, 2.3% hits; note: potency is the fitted concentration of half-maximal effect; nearly all actives have a fitted effect of over 55% in size
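DMSO vehicle served as the neutral condition. Each well held 2,000 cells given 5-fluorouridine plus compound; after 16 hr at 37 °C/5% CO2, ONE-Glo was added and luciferase measured 30 min later.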
TDP1 cell noCPT: qHTS for Inhibitors of human tyrosyl-DNA phosphodiesterase 1 (TDP1): qHTS in cells in absence of CPT; DT40 Tdp1-/- hTDP1 cells, no CPT, ATP luminescence, 48 h; Potency, µM (highest dose often 46.2 µM), inactives show at the top dose activity change, negative = growth inhibition, most hits filed as inhibitors; 420,000 compounds, 15% hits; AID 686978, 2013; note: potency is the fitted concentration of half-maximal effect; nearly all actives have a fitted effect of over 55% in size
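DT40 Tdp1-/-;hTDP1 cells, no CPT (DMSO vehicle only), 400 cells/well; compounds pin-transferred; ≥48 hr, 37 °C; CellTiter-Glo 30 min RT dark, luminescence read.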
RORg inh: inhibitors of mouse ROR gamma transcriptional activity. P51450. Drosophila S2 Gal4-RORgamma UAS-luciferase reporter, 20 h. Potency, µM (highest dose often 53.6 µM), for inactives: top-dose activity change, negative = inhibition, actives largely listed as inhibitors. 310,000 compounds, 5.4% hits. AID 2551; note: potency is the fitted concentration of half-maximal effect; nearly all actives have a fitted effect of over 60% in size
Target sequence (P51450 whole entry, looked up, the tested form may be a part): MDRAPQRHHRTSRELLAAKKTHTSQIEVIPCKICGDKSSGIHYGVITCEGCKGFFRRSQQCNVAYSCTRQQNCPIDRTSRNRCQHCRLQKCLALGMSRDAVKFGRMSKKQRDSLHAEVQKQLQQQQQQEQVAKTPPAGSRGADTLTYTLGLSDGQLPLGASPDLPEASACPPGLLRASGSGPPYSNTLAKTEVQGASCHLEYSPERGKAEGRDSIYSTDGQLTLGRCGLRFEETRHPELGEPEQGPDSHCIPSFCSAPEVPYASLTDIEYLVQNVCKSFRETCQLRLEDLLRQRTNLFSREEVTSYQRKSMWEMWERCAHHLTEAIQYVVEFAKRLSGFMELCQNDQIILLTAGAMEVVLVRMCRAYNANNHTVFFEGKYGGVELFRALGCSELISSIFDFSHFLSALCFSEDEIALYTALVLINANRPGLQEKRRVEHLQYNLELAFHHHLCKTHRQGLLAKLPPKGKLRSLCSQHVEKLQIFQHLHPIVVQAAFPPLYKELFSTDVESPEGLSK
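Drosophila Schneider cells stably carrying a metallothionein-driven Gal4 DBD–ROR gamma fusion and a UAS-Photinus luciferase reporter were exposed to compound for 1 hr, then induced with copper sulfate (700 uM final) for 20 hr at ambient temperature before luminescence reading.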
VP16 counter: Gal4-VP16 reporter inhibition counter-screen; Drosophila S2 Gal4-VP16 UAS-luciferase, luminescence, 20 h; Potency, µM (highest dose often 53.6 µM), inactives show at the top dose activity, negative = inhibition, actives largely listed as inhibitors; 310,000 compounds, 3.5% hits;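 note: Gal4-VP16 expression switched on by copper sulfate through the metallothionein promoter; potency is the fitted concentration of half-maximal effect; nearly all actives have a fitted effect of over 50% in size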
IL-1B inflam inh: inhibitors of inflammasome signaling (IL-1 beta secretion) | AID 743279 | THP-1 LPS/ATP IL-1B secretion, AlphaLISA, 16 h; stronger effect = lower value | activity change, % at 57.5 µM | 360,000 compounds, 4.7% hits; in the data active = activity change below about -50%; inconclusive = mostly about -30% to -49%
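Secreted IL-1B measured by AlphaLISA bead assay after 16 h compound exposure of THP-1 cells; compounds (final up to 57.5 uM) added 1 h before LPS (250 ng/mL) and ATP (1.25 mM) stimulation; lower signal means less secretion.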
The depositor's hits bear a star; i = inactive; ? = inconclusive; . = no result given; [ ] = another dose, or the depositor's remark. Unless noted, calls come from the whole dose curve; as a rule, active = well fitted curve in the direction sought with a large enough effect; inconclusive = small, poorly fitted or top-dose-only effect, or another doubt; inactive = no such curve, though single readings can be large; an effect the other way counts as inactive or inconclusive. % is set by controls: 0 for no effect and ±100 for the full control effect.

SMILES | DT40 TDP1 CPT | ELG1 repair inh | TDP1 cell noCPT | RORg inh | VP16 counter | IL-1B inflam inh
O=C(NNS(=O)(=O)c1ccc([N+](=O)[O-])cc1)c1ccccc1 | -4% | . | 3% | . | . | -3
CCOc1ccc(CNC(=O)c2cccc(NC(=O)N3CCSc4ncccc43)c2)cc1 | ? | . | 23µM* | . | . | .
CCOC(=O)c1ccc(NC(=O)c2cccc(S(=O)(=O)N3CCN(C(C)=O)CC3)c2)cc1 | ? | ? | 13µM* | ? | -9% | 45
COc1ccc(CCNC(=O)Cc2ccc(NC(=O)N3CCSc4ncccc43)cc2)cc1OC | -27% | . | ? | . | . | .
OCCC1CN(Cc2cnc(-c3ccccc3)s2)CCN1C1CCCC1 (stereo not given) | 7% | -6% | -4% | -13% | 1% | -81*
NC(=O)CSc1nnc(NC(=O)C2CC(=O)N(c3ccc(F)cc3)C2)s1 (stereo not given) | -2% | 10% | 21µM* | 20% | 8% | 0
CCCN1CC=C2C(C#N)=C(N)C(C#N)(C#N)C(c3cccc(OC)c3OC)C2C1 (stereo not given) | ? | -20% | ? | 4% | -3% | 0
CCCCNC(=O)[C@@H]1Cc2ccccc2N1C(=O)[C@H](N)CC | -11% | . | ? | 10% | 9% | .
Cc1ccccc1OCC(=O)NCC(=O)OCC(=O)c1ccc(Br)cc1 | 6% | . | 2% | . | . | .
CC(/C=C/c1ccc(C)o1)=C\C(=O)O | 12µM* | 6% | 18µM* | 20µM* | ? | -18
COc1cccc(C2=CC(=O)CC(C)(C)C2)n1 | -24% | . | . | . | . | 12
Cc1cccc(NC(=O)NNS(=O)(=O)c2ccc(F)cc2)c1 | -9% | -5% | -27% | 4% | -7% | -2
Cc1ccc(N(C)S(=O)(=O)c2cccc(C(=O)Nc3nnc(C4CC4)s3)c2)cc1 | -16% | ? | ? | 11µM* | -8% | -5
Cc1ccc2oc3ccccc3c(=O)c2c1 | 3% | . | 1% | . | . | -1
CCN1C(=O)c2ccccc2Sc2ccc(NC(=O)N3CCN(c4cc(C)ccc4C)CC3)cc21 | 5.8µM* | . | 4.1µM* | . | . | .
CCCc1c(C(=O)N/N=C/c2ccc3c(c2)OCO3)nnn1-c1nonc1N | -11% | . | -5% | . | . | -1
COCCNC(=O)C1(C)CCN(Cc2cccc(Oc3ccccc3)c2)C1 (stereo not given) | ? | . | ? | . | . | 28
CC(=O)C1=NN(c2ccccc2)C(c2cccs2)N1c1ccc(N(C)C)cc1 (stereo not given) | 2.2µM* | 16µM* | 4µM* | -22% | ? | -72*
COc1ccccc1CN1C(=NC(=O)CCC2CCCC2)SC2CS(=O)(=O)CC21 (stereo not given) | ? | 16% | -14% | ? | -26% | 6
CC1Cc2ccccc2N1C(=O)Cn1cnc2c1c(=O)n(C)c(=O)n2C (stereo not given) | ? | -10% | 23µM* | -4% | 7% | i
CCOc1ccc(S(=O)(=O)N2CCOCC2)cc1NC(=O)c1ccccc1F | 7% | 0% | -21% | -12% | 2% | -19
CC(C)(C)n1nnnc1C(C1CC1)N1CCN(C/C=C/c2ccccc2)CC1 (stereo not given) | -24% | . | ? | . | . | -15
O=[N+]([O-])c1ccccc1S(=O)(=O)NCC1CCC(CNCC2CCc3ccccc3C2)CC1 (stereo not given) | . | . | . | ? | -4% | .
COc1ccc(-c2ccc(-c3cc(=O)oc4cc(OC)c(OC)c(OC)c34)cc2)cc1F | 18µM* | ? | 23µM* | 22% | 12% | -18
NC(=O)COc1ccc(Nc2nnc(-c3ccc(O)cc3)c3ccccc23)cc1 | 20% | ? | 3% | -1% | 0% | -27
COc1cccc(/C=N/Nc2nc(-c3cccnc3)nc3ccccc23)c1 | 16µM* | ? | 16µM* | ? | -22% | 28
CC(C)(C)[C@@H]1COC(=O)[C@H](Cc2ccc(F)cc2)CC/C=C\C[C@@H](CC(=O)N(CCO)Cc2ccccc2)C(=O)N1 | 5.8µM* | -7% | 23µM* | . | . | -11

High-throughput results deposited in PubChem BioAssay by National Center for Advancing Translational Sciences (NCATS).
